PubChem BioAssay AID1688 (National Center for Advancing Translational Sciences (NCATS), 2009)
The campaign covered roughly 220,000 compounds. About 2,400 (1.1%) were called active. Inconclusive results (about 7%) are left out. The call rests on the fitted dose curve; in most records, active means well fitted inhibition curve with a large enough effect; inconclusive means small, poorly fitted or top-dose-only effect, or effect the other way; inactive means no such curve, though single readings can be large or run the other way. Shown is part of a subset that was picked to be rich in actives.

Assay: qHTS Multiplex Assay to Identify Dual Action Probes in a Cell Model of Huntington: Aggregate Formation (GFP); further: nearly all actives have a fitted effect of over 60% in size
Settings: PC12 HttQ103-GFP aggregates, Acumen cytometry, 40 h; series mostly up to 9.22 µM; activity change, negative = inhibition: at the top concentration
Method in brief: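 Using laser scanning cytometry, GFP-positive aggregates were counted after lysis of PC12 cells induced with 100 nM tebufenozide to express HTT exon 1 Q103–GFP. Compounds were tested in titration.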
On the % scale 0 is the no-effect control and ±100 the full control effect; potency means the concentration at half of the fitted maximal effect.

Activity change, negative = inhibition, inactive:
COCCn1c(CN(Cc2ccccc2)Cc2ccccc2)nc2c1c(=O)n(C)c(=O)n2C -8.79% [at 46.1 µM]
CCc1cc2c(NC3CCCC3)ncnc2s1 -17.1%
O=[N+]([O-])/C=C1\CCCCCN1 18.3%
Cc1ccccc1Nc1c(-c2ccccc2)nc2ncccn12 18.6%
C=C(C)CNC(=S)Nc1ccc(S(=O)(=O)Nc2cnc3ccccc3n2)cc1 0%
CCOC(=O)c1c(C)oc(C)c(C(=O)OCC)c1=O -16.8%
CC(C)(C)C(=O)NNC(=O)c1ccc(Oc2cc(Cl)cc(Cl)c2)o1 -4.94%
O=C(CNCc1cccs1)Nc1cc(S(=O)(=O)N2CCCC2)ccc1Cl 10.3%
CC1=CC(C)(C)NC(=S)N1NC(=O)c1ccccc1Cl -29.3%
FCOC(C(F)(F)F)C(F)(F)F 6.73% [at 46.1 µM]
COCCNC(=O)c1ccccc1-c1nc(-c2ccccc2Cl)no1 8.12% [at 46.1 µM]
C=CCSc1nc(N)cc(=O)[nH]1 2.34%
C/C(Cc1ccccc1)=N\NC(=O)CNC(=O)c1ccc2c(c1)OCCO2 2.88%
COC(=O)C1=C(C)N(C)C(=S)NC1c1cc(OC)ccc1OC (configuration not stated) -3.02% [at 46.1 µM]
CCOc1ccccc1N1CN(Cc2ccccc2)CNC1=S -10.6%
O=C(O)Cc1csc(NC(=O)CSc2nnnn2-c2ccc(O)cc2)n1 -3.49%
O=C(CSc1nc(-c2ccco2)cc(C(F)(F)F)n1)N1CCc2ccccc2C1 9.77% [at 46.1 µM]
CN(Cc1nc(-c2cnccn2)no1)Cc1n[nH]c2c1CCCCC2 3.15%
CCOC(=O)C1C(c2ccc(OC)c(OC)c2)c2c([nH][nH]c2=O)CC1(C)O (configuration not stated) -8.41%
Cn1cc(/C=C/c2nc3ccccc3c(=O)n2-c2cccc([N+](=O)[O-])c2)c2ccccc21 10.7% [at 46.1 µM]
COc1ccc(-c2cc(C(F)(F)F)nc(SCCC(=O)NCc3ccco3)n2)cc1 -15.2% [at 46.1 µM]
CC(=O)NC(=S)Nc1ccc(NC(=O)c2cccnc2)cc1 -4.87%
O=C(c1c(Cl)cccc1Cl)N1CCN(c2cccc3[nH]ccc23)CC1 -14%
O=C(CCCCCNC(=O)c1ccccc1)N/N=C/c1ccccc1 10.1% [at 46.1 µM]
NC(=O)[C@H]1CC2(CC(c3cccc(NC(=O)[C@H]4CCC(=O)N4)c3)=NO2)CN1C(=O)c1ccccc1C(=O)c1ccccc1 (some centres not stated) -14.4%
O=C1CCCN1CCCNc1ncnc2c1[nH]c1ccccc12 10.3% [at 46.1 µM]
COC(=O)c1ccc(COc2ccc(/C=N/NC(=O)C(=O)Nc3ccc(OC)cc3)cc2OC)o1 8.14%
CCc1cc(C(=O)c2ccc(OC)cc2)c(NC(=O)CN2CCN(C)CC2)s1 -4.7%
O=c1[nH]n2c(-c3ccccc3)nc(O)c2c2ccccc12 -14.4%
Cc1c(C)c(C)c2[nH]c(=S)[nH]c2c1C -19.2%
Cc1cc(C(=O)Nc2c(C)nn(Cc3ccccc3)c2C)on1 -1.37% [at 46.1 µM]
COC(=O)c1sc2ncccc2c1OCc1ccc(Cl)cc1Cl -3.42% [at 46.1 µM]
COc1ccc(C2(C#N)CCC(C(=O)O)CC2)cc1OC1CCCC1 (configuration not stated) 3.74% [at 46.1 µM]
CC1CC(=O)Nc2ccccc2N1S(=O)(=O)c1cccs1 (configuration not stated) 3.13%
CC(NC(=O)C(C)(C)C)C(c1cccs1)N1CCN(Cc2ccccc2)CC1 (configuration not stated) 0.443%
CCCCSc1nc2ccccc2[nH]1 -0.277%
Cc1cccc(NC(=O)CSc2nnc(CCNC(=O)OC(C)(C)C)o2)c1C -7.25%
C/C(=N\OCC(=O)O)c1ccc(Cl)cc1 1.57%
Cn1nnc(NC(=S)NC(=O)c2ccccc2)n1 11.7%
COc1ccc(SCCN2CCN(CC(C)C)CCC2=O)cc1 -1.2%
Cn1c(=O)c2c(nc(NCc3ccccc3)n2CC(N)=O)n(C)c1=O -3.14%
C=CCN(c1ccccc1C(=O)NCC(=O)OCC)S(=O)(=O)c1ccc(C)cc1 -26.8%
O=C(NNS(=O)(=O)c1ccccc1)c1cnn(-c2ccc(Cl)cc2)c1C(F)(F)F 3.68%
CC(=O)c1cccc(NC(=O)Nc2ccc(C)cc2)c1 -23.6% [at 46.1 µM]
O=C(Nc1cccc(Cl)c1)Nc1nnc(-c2ccccc2)o1 7.19% [at 46.1 µM]
Cn1nccc1CNC(=O)c1ccnn1C 17.5% [at 46.1 µM]
COCCOCCn1cnc2ccccc21 -19.1% [at 46.1 µM]

Potency, active:
Cc1c(Cl)c([N+](=O)[O-])nn1Cc1ccc(C(=O)N/N=C\c2cc(Cl)ccc2O)o1 1.58 µM
CCN(CC)S(=O)(=O)c1ccc(N(C)Cc2ccc(C(F)(F)F)cc2)nc1 10 µM
Cc1nc2c(-c3ccccc3)c(C)[nH]n2c(=O)c1Cl 10 µM
CN(c1ccccc1)S(=O)(=O)c1cc(C(=O)Nc2nc3ccccc3[nH]2)ccc1Cl 11.2 µM
c1coc(CNc2ncnc3ccccc23)c1 7.94 µM
Cc1ccc(-n2[nH]c(C)c(/C=N/NC(=O)c3cccc([N+](=O)[O-])c3)c2=O)cc1C 5.01 µM
O=C(Nc1cccc(C(F)(F)F)c1)c1cc(Br)cc(Br)c1O 5.01 µM
Brc1ccc2ncnc(NCc3cccnc3)c2c1 1.78 µM
CC(=O)Nc1cccc(OCC(=O)/C=C2\N(C)c3ccccc3C2(C)C)c1 11.2 µM
O=C(NC(Nc1nc2ccc([N+](=O)[O-])cc2s1)(C(F)(F)F)C(F)(F)F)c1ccccc1 0.126 µM
